{"source": "PubChem BioAssay AID686979", "about": "(National Center for Advancing Translational Sciences (NCATS), 2013)", "note": "About 50,000 (12%) of roughly 420,000 compounds were called active. Another 26% or so got no clear call; they are omitted. This is one part of a sample in which actives are shown more often than they occur. Calls follow the shape of the dose curve; as a rule, active = well fitted inhibition curve with a large enough effect; inconclusive = small, poorly fitted or top-dose-only effect; inactive = flat fitted curve, though single readings scatter. % is scaled to controls: 0 for no effect and ±100 for the full control effect; potency is read from the fitted curve at half-maximal effect."}
{"assay": "qHTS for Inhibitors of human tyrosyl-DNA phosphodiesterase 1 (TDP1): qHTS in cells in presence of CPT; also: nearly all actives have a fitted effect of over 55% in size", "conditions": "chicken DT40 Tdp1-/-;hTDP1 cells + 20 nM CPT, ATP luminescence, 48 h; series mostly up to 46.2 µM; activity change, negative = growth inhibition: at the top concentration", "procedure,_shortened": "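Chicken DT40 Tdp1-/- cells complemented with human TDP1, 400 cells/well, exposed to compounds plus 20 nM camptothecin for at least 48 h at 37 C; viability read as ATP content by CellTiter-Glo luminescence.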"}
{"smiles": "CC(C)(C)N1C(=O)c2c(C(=O)OCc3ccccc3)[nH]c(-c3ccccc3)c2C1=O", "activity change, negative = growth inhibition": "-26.7% (inactive)"}
{"smiles": "Cn1cc(CNC(=O)c2ccc(OC3CCN(Cc4ccccn4)CC3)cc2)cn1", "activity change, negative = growth inhibition": "-22.6% (inactive)"}
{"smiles": "O=C(c1ccc(Cl)c(S(=O)(=O)N2CCCCC2)c1)N1CCCCCC1", "activity change, negative = growth inhibition": "-26.3% (inactive)"}
{"smiles": "CCc1ccc(N2C(=O)CN(S(=O)(=O)CC)CC2(C)C(=O)NC2CCCCC2)cc1", "note": "(configuration not stated)", "activity change, negative = growth inhibition": "-10.8% (inactive)"}
{"smiles": "C=CCNCCCCOc1ccccc1", "activity change, negative = growth inhibition": "-25.9% (inactive)"}
{"smiles": "O=S(=O)(Nc1ccccn1)c1cccc(S(=O)(=O)c2ccc(Cl)cc2)c1", "activity change, negative = growth inhibition": "2.88% (inactive)"}
{"smiles": "Cc1ccccc1OCC(=O)NNC(=O)c1cc(S(=O)(=O)N(C)C)ccc1N1CCCC1", "activity change, negative = growth inhibition": "-16.2% (inactive)"}
{"smiles": "COc1cc2ccccc2cc1C(=O)Nc1ccc(NC(=O)c2cccs2)cc1", "Potency": "20.6 µM (active)"}
{"smiles": "Cc1ccccc1-c1nc(NC(C)C)nc2cc(-c3ccccc3)sc12", "Potency": "16.4 µM (active)"}
{"smiles": "CN1CCN(S(=O)(=O)c2cccc(C(=O)O)c2)CC1", "activity change, negative = growth inhibition": "2.72% (inactive)"}
{"smiles": "CN(CC(=O)NCc1ccc2c(c1)OCO2)CC(=O)Nc1ccc(F)c(F)c1F", "activity change, negative = growth inhibition": "-7.17% (inactive)"}
{"smiles": "COC(=O)CSc1nc(C2CC2)nc2ccccc12", "activity change, negative = growth inhibition": "-15.9% (inactive)"}
{"smiles": "CCCN(C(=O)COC(=O)CNS(=O)(=O)c1ccc(NC(C)=O)cc1)C1CCS(=O)(=O)C1", "note": "(configuration not stated)", "activity change, negative = growth inhibition": "1.6% (inactive)"}
{"smiles": "O=C(OCC(=O)N1CCCCCC1)c1ccc(Br)c(S(=O)(=O)N2CCOCC2)c1", "activity change, negative = growth inhibition": "-9.49% (inactive)"}
{"smiles": "COc1ccc(-c2ccc(CN3C(CC(C)C)C(=O)N(Cc4cn(CC5CCCCC5)nn4)CCS3(=O)=O)cc2)cc1", "note": "(configuration not stated)", "Potency": "18.4 µM (active)"}
{"smiles": "CCOC(=O)[C@]12CCCC=C1N(CCC1=CCCCC1)C(=O)[C@H](CC(=O)NCCCOC)C2", "Potency": "14.6 µM (active)"}
{"smiles": "COc1ccc(-n2nc3c(N4CCC(C(=O)NCc5ccccc5)CC4)nnc(C)c3c2C)cc1", "activity change, negative = growth inhibition": "-21.8% (inactive)"}
{"smiles": "CCN(CC)CCNC(=O)c1ccc(NS(=O)(=O)c2ccc3c(c2)OCCO3)cc1", "activity change, negative = growth inhibition": "12% (inactive)"}
{"smiles": "CCCSc1ncc(Cl)c(C(=O)Nc2c(C(=O)Nc3ccccc3)oc3ccccc23)n1", "activity change, negative = growth inhibition": "-28.7% (inactive)"}
{"smiles": "COc1ccc(CCNC(=O)c2ccc(NC(=O)CC3SC(N4CCCCC4)=NC3=O)cc2)cc1OC", "note": "(configuration not stated)", "activity change, negative = growth inhibition": "-27.3% (inactive)"}
{"smiles": "O=C(Oc1c(-c2ccco2)oc2ccccc2c1=O)c1cccnc1", "Potency": "16.4 µM (active)"}
{"smiles": "COc1ccc2[nH]c3nc(SCC(=O)NC4CC4)nnc3c2c1", "activity change, negative = growth inhibition": "-0.657% (inactive)"}
{"smiles": "O=[N+]([O-])c1c(NCCO)cc(Sc2nc3ccccc3s2)c2nonc12", "Potency": "0.82 µM (active)"}
{"smiles": "Cc1ccc(CN(CC(=O)NC2CCCCC2)C(=O)c2csnn2)cc1", "activity change, negative = growth inhibition": "-5.16% (inactive)"}
{"smiles": "CC(C)c1ccc(C2C(C(=O)c3ccco3)=C(O)C(=O)N2CC2CCCO2)cc1", "note": "(configuration not stated)", "Potency": "20.6 µM (active)"}
{"smiles": "Cc1onc(-c2ccccc2Cl)c1C(=O)OCc1nnc(-c2ccccc2)o1", "Potency": "18.4 µM (active)"}
{"smiles": "Cc1cccc(Cn2c(SCCO)nc3c2c(=O)n(C)c(=O)n3C)c1", "Potency": "25.9 µM (active)"}
{"smiles": "CCC(C)c1ccc(NC(=S)N2CCCC2)cc1", "note": "(configuration not stated)", "Potency": "13 µM (active)"}
{"smiles": "[2H]C(CCOS(N)(=O)=O)c1ccccc1", "note": "(configuration not stated)", "activity change, negative = growth inhibition": "-11.5% (inactive)"}
{"smiles": "COC(=O)c1scc(S(=O)(=O)C(C)(C)C)c1-n1cccc1", "activity change, negative = growth inhibition": "-11.3% (inactive)"}
{"smiles": "Cc1cc(C)n2nc(C(=O)Nc3cccc(S(=O)(=O)N4CCOCC4)c3)nc2n1", "activity change, negative = growth inhibition": "-1.26% (inactive)"}
{"smiles": "Cc1cccc2c1cnn2C(=O)CCC(=O)NC1CCCCC1", "activity change, negative = growth inhibition": "5.61% (inactive)"}
{"smiles": "CCCCCn1c(CCNC(=O)c2ccc(F)cc2)nc2ccccc21", "Potency": "23.1 µM (active)"}
{"smiles": "O=S(=O)(Nc1ccccc1)c1ccc(NS(=O)(=O)c2cccs2)cc1", "activity change, negative = growth inhibition": "25.5% (inactive)"}
{"smiles": "CN(Cc1ccccc1)C(=O)CCC1CCN(C(=O)c2ccco2)CC1", "activity change, negative = growth inhibition": "4.83% (inactive)"}
{"smiles": "O=C1CCC(C(=O)N2CCC(O)(c3ccccc3)CC2)CN1CCc1ccccc1", "note": "(configuration not stated)", "activity change, negative = growth inhibition": "-4.28% (inactive)"}
{"smiles": "CCn1ccnc1C[C@@H]1COc2ccccc2O1", "activity change, negative = growth inhibition": "-1.49% (inactive)"}
{"smiles": "CC(C=Cc1ccccc1)=NNS(=O)(=O)c1ccc([N+](=O)[O-])cc1", "activity change, negative = growth inhibition": "-30.1% (inactive)"}
{"smiles": "CC1(C(=O)Nc2ccccc2Br)CCN1C(=O)CC1CC1", "note": "(configuration not stated)", "activity change, negative = growth inhibition": "-2.61% (inactive)"}
{"smiles": "CC(=O)C1=C(C)NC(=O)NC1c1cc(Br)ccc1OCC#N", "note": "(configuration not stated)", "activity change, negative = growth inhibition": "-0.357% (inactive)"}
{"smiles": "CC1Oc2ccccc2N(Cc2cccnc2)C1=O", "note": "(configuration not stated)", "activity change, negative = growth inhibition": "0.567% (inactive)"}
{"smiles": "COc1cccc(C(=O)NCCS(=O)(=O)NCC2CCCO2)c1", "note": "(configuration not stated)", "activity change, negative = growth inhibition": "1.27% (inactive)"}
{"smiles": "Cc1nc(SCC(=O)Nc2ccc(C(=O)O)cc2)n[nH]1", "activity change, negative = growth inhibition": "9.68% (inactive)"}
{"smiles": "CC1(C(=O)Nc2ccc3c(c2)OCCO3)CSCC(=O)N1CCOc1ccccc1", "note": "(configuration not stated)", "activity change, negative = growth inhibition": "-24.3% (inactive)"}
{"smiles": "CC(C(=O)NCCc1ccc(S(N)(=O)=O)cc1)N1C(=O)CC(C)(C)Sc2ccccc21", "note": "(configuration not stated)", "activity change, negative = growth inhibition": "19.7% (inactive)"}
{"smiles": "COc1ccc(CNc2nc3c(c(=O)[nH]c(=O)n3C)n2Cc2ccccc2)cc1", "activity change, negative = growth inhibition": "-0.57% (inactive)"}
{"smiles": "CCC(=O)Nc1ccc(C(=O)CSc2nnc(CNc3ccc(Cl)cc3)o2)cc1OC", "Potency": "20.6 µM (active)"}
{"smiles": "COc1ccccc1CNCc1cccs1", "activity change, negative = growth inhibition": "-5.33% (inactive)"}
{"smiles": "COc1cc(C(=O)NC(=S)NCc2ccco2)cc(OC)c1OC", "Potency": "18.4 µM (active)"}
{"smiles": "O=C(CCc1nnc2ccc(NCCCN3CCCC3=O)nn12)NCc1ccccc1Cl", "activity change, negative = growth inhibition": "1.12% (inactive)"}
{"smiles": "C=Cn1c(C(=O)O)ccc1-c1ccc(OC)cc1", "activity change, negative = growth inhibition": "-3.64% (inactive)"}
{"smiles": "Cc1ccc(S(=O)(=O)CCC(=O)OCC(=O)N(C)C2CCS(=O)(=O)C2)cc1", "note": "(configuration not stated)", "activity change, negative = growth inhibition": "-1.21% (inactive)"}
{"smiles": "COc1ccc(NC(=O)CN2C(=O)CSc3ccc(S(=O)(=O)N4CCC(C)CC4)cc32)cc1", "activity change, negative = growth inhibition": "-27.1% (inactive)"}
{"smiles": "Cc1cc(C)c(NC(=S)N2CCCC2C(=O)O)c(C)c1", "note": "(configuration not stated)", "Potency": "inactive"}
{"smiles": "Cc1nc2ccccc2cc1O", "activity change, negative = growth inhibition": "-22.8% (inactive)"}
{"smiles": "O=C(CN1CCN(c2ccc(F)cc2)CC1)Nc1ccccc1", "activity change, negative = growth inhibition": "-6.14% (inactive)"}
{"smiles": "CCn1cc(NC(=O)Nc2ccc(OC)c(OC)c2)c(C(N)=O)n1", "activity change, negative = growth inhibition": "11.3% (inactive)"}
{"smiles": "O=C(CSc1nnc2c(n1)[nH]c1ccccc12)NC1CCCCC1", "activity change, negative = growth inhibition": "-18.4% (inactive)"}
{"smiles": "COc1cccc(CNC(=O)c2cccnc2Sc2ccc(Cl)cc2)c1", "activity change, negative = growth inhibition": "-12.8% (inactive)"}
{"smiles": "COc1ccc(OC)c(CN2C(=O)CCC2(C)c2nnnn2Cc2ccccc2)c1", "note": "(configuration not stated)", "activity change, negative = growth inhibition": "-24.7% (inactive)"}
{"smiles": "CC(C)n1c(-c2cccs2)nc2ccccc21", "activity change, negative = growth inhibition": "-29.4% (inactive)"}
{"smiles": "Cc1cccc(NS(=O)(=O)c2cc(Cl)ccc2Cl)n1", "activity change, negative = growth inhibition": "16.8% (inactive)"}
